Compound activity as filed in PubChem BioAssay.
IkB signaling: suppresses IkB signaling in ABC-DLBCL reporter cells; 110,000 tested, 0.04% active; AID 445; Potency, µM (top dose mostly 57.1 µM), for the others: at the top dose IkBa stabilization activation; ABC-DLBCL IkBa-CBG/CBR dual luciferase ratio, 4 h; response scale: scaled: untreated 0%, proteasome inhibitor 100%; active means well fitted curve in the direction sought with a large enough effect in the signal ratio, not every such curve was filed as active; inconclusive means small, poorly fitted or top-dose-only effect, or a change in a side signal; the % refers to the signal ratio;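 further: the direction sought is a rising ratio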
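In this assay, an IκBα–CBG68 fusion accumulates when IKK-driven degradation is blocked; native CBR normalizes for cell number. OCI-Ly3 cells were treated 4 h with compound and doxycycline, then green and red light read after Chroma-Glo addition.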
p53ts 32C kill: cytotoxicity in p53ts cells at permissive temperature. H1299-p53A138V at 32C, ATP luminescence viability, 24 h. Potency, µM (top dose mostly 46.1 µM), for inactives: top-dose activity change, negative = cytotoxicity, usual class: cytotoxic. 130,000 tested, 0.93% active. AID 924;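 further: 0% = DMSO and -100% = full killing by reference compound; nearly all actives have a fitted effect of over 55% in size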
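Viability by ATPlite luminescence after 24 h compound treatment (up to 46 uM) at the permissive 32C. Cells are H1299 carrying p53 A138V. Scale runs from DMSO basal to 100 uM tamoxifen as full kill; AC50 from Hill fits.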
Peg3 imprint: induces erasure of genomic imprints in mouse ES cells. mouse ES Peg3-LacZ reporter, beta-gal luminescence, 40 h. Potency, µM (series often up to 60.7 µM), for the others: top-dose activity change, positive = activation, actives largely listed as activators. 110,000 tested, 0.02% active
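Each well holds 300 Peg3LacZ-Neo (maternal) female ES cells incubated 40 h at 37C, 5% CO2. LacZ is measured by BetaGlo luminescence, with AC50 and maximum efficacy derived from dose-response curves.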
p53ts 39C tox: kills p53ts cells at the nonpermissive temperature; H1299-p53A138V viability at 39C, ATP luminescence, 24 h; 130,000 tested, 1.5% active; Potency, µM (doses to about 46.1 µM), for the others: top-dose activity change, negative = cell killing, actives largely listed as cytotoxic; further: on the % scale 0 is the no-effect control and ±100 the full control effect; nearly all actives have a fitted effect of over 55% in size
The depositor's hits bear a star; [ ] = another dose, or the depositor's remark. Compounds with a hit are over-represented: about 1.7% of the library has one in this group of screens. Unless noted, the call rests on the fitted dose curve; in most records, active means well fitted curve in the direction sought with a large enough effect; inconclusive means small, poorly fitted or top-dose-only effect, or another doubt; inactive means no such curve, though single readings can be large; an effect the other way counts as inactive or inconclusive. Potency means the concentration at half of the fitted maximal effect.

How did CC(C)(C)c1ccc(S(=O)(=O)N2CCN(CCC#N)CC2)cc1 do in these assays?
IkB signaling: -0.8%; p53ts 32C kill: 2.9%; Peg3 imprint: -5.7%; p53ts 39C tox: 12.5%

How did COc1ccc(N=[N+]([O-])c2ccc(OC)cc2)cc1 do in these assays?
IkB signaling: inconclusive; p53ts 32C kill: -2.9%[1.84 µM]; Peg3 imprint: -69.6%; p53ts 39C tox: 15.8µM*

What do the screens show for `Cc1ccc2nc(N(Cc3cccnc3)C(=O)c3cccs3)sc2c1`?
IkB signaling: inconclusive; p53ts 32C kill: -4.0%; Peg3 imprint: -10.8%[10.9 µM]; p53ts 39C tox: -27.5%

Results for Cc1cc(S(=O)(=O)Nc2ccc(C(=O)O)cc2)c(C)c(S(=O)(=O)c2ccc(Cl)cc2)c1 ?
IkB signaling: 3.3%; p53ts 32C kill: -2.8%; Peg3 imprint: -6.2%[10.9 µM]; p53ts 39C tox: 8.6%

How did COC(=O)c1c(NC(=O)c2cc3nc(-c4ccc(OC)cc4)cc(C(F)(F)F)n3n2)sc2c1CCCC2 do in these assays?
IkB signaling: 2.1%; p53ts 32C kill: 4.9%; Peg3 imprint: -10.7%[10.9 µM]; p53ts 39C tox: -11.8%

Results for CCOc1ccc(C(=O)OCc2cc(=O)n3nc(C(C)C)sc3n2)cc1 ?
IkB signaling: -2.1%; p53ts 32C kill: -3.5%; Peg3 imprint: -6.4%[10.9 µM]; p53ts 39C tox: -20.1%

What do the screens show for `C[C@H](C(=O)c1ccccc1)C(c1ccccc1)N1CCOCC1` (stereo partly specified)?
Peg3 imprint: -13.1%[10.9 µM]

How did CN(C)c1ncc2nc(-c3cc(F)cc(F)c3)c(=O)n(-c3ccccc3)c2n1 do in these assays?
IkB signaling: 1.7%[11.4 µM]; p53ts 32C kill: 5.3%; Peg3 imprint: 1.0%; p53ts 39C tox: 10.0%

Results for Cc1ccc(NCc2nnc3n2CCCCC3)cc1Cl ?
IkB signaling: -1.1%; p53ts 32C kill: 21.6%; Peg3 imprint: 15.4%[10.9 µM]; p53ts 39C tox: -5.4%

How did CC(C)N(Cc1ccccc1)C(=O)COC(=O)c1ccc2c(c1)OCCO2 do in these assays?
IkB signaling: 0.6%; p53ts 32C kill: 4.9%; Peg3 imprint: -12.1%; p53ts 39C tox: -8.5%

How did CCN1CCN(c2cc(C)c3cc(NC(=O)c4cccc(Cl)c4)ccc3n2)CC1 do in these assays?
IkB signaling: inconclusive; p53ts 32C kill: 14.1µM*; Peg3 imprint: 2.4%[10.9 µM]; p53ts 39C tox: 2.51µM*

What do the screens show for `CCOc1ccccc1NC(=O)c1nc(S(=O)(=O)Cc2cccc(C)c2)ncc1Cl`?
IkB signaling: inconclusive; p53ts 32C kill: 15.8µM*; Peg3 imprint: -40.4%[10.9 µM]; p53ts 39C tox: 3.16µM*

Results for COc1ccc(-c2nc3cc(NC(=O)Cc4ccc(Cl)cc4)ccc3o2)cc1OC ?
IkB signaling: inconclusive; p53ts 32C kill: 10µM*; Peg3 imprint: -20.6%[10.9 µM]; p53ts 39C tox: 7.94µM*

How did N[C@H](Cc1ccc(F)cc1)C(=O)O do in these assays?
IkB signaling: 9.2%; p53ts 32C kill: 15.9%; p53ts 39C tox: -4.3%

Results for O=C1OC(C2=CCCCC2)=NC12CC2 ?
p53ts 32C kill: -3.4%[9.22 µM]; p53ts 39C tox: 0.7%[9.22 µM]

What do the screens show for `Cc1ccc2c(c1)[C@H]1OCC[C@H]1[C@@H](c1ccncc1)N2`?
IkB signaling: -2.6%; p53ts 32C kill: -3.9%; Peg3 imprint: 1.8%; p53ts 39C tox: 11.3%

What do the screens show for `C=CCn1c(-c2ccc(OC)cc2)nc2ccccc21`?
IkB signaling: -0.9%; p53ts 32C kill: 15.8µM*; Peg3 imprint: -40.3%; p53ts 39C tox: inconclusive

Results for COc1ccc(C(=O)NNc2ncnc3c2cnn3-c2ccccc2)cc1 ?
IkB signaling: inconclusive; p53ts 32C kill: -6.5%; Peg3 imprint: -12.9%[10.9 µM]; p53ts 39C tox: -25.8%

How did Clc1ccccc1-c1nc(-c2cccnc2)no1 do in these assays?
IkB signaling: 2.2%; p53ts 32C kill: 10µM*; Peg3 imprint: -71.0%; p53ts 39C tox: 12.6µM*

Results for Cc1ccc2[nH]cc(C(c3ccccc3)c3ccc(C)s3)c2c1 (stereo unspecified) ?
IkB signaling: inconclusive; p53ts 32C kill: inconclusive; Peg3 imprint: -10.0%[10.9 µM]; p53ts 39C tox: 12.6µM*
